# Screens: PubChem BioAssay, National Center for Advancing Translational Sciences (NCATS)
# Shiga inhibitor – inhibitors of Shiga toxin in Vero cells. Vero cells, Shiga toxin protein synthesis inhibition reporter. inhibition, % at 38.7 µM. 9.2% of 290,000 active. AID 2315; in the data active means inhibition mostly above about 28%, no sharp cut-off; inactive means mostly below about 43%; further: 0% is about no effect
# Sm TGR inh – blocks Schistosoma mansoni thioredoxin glutathione reductase. 3% of 360,000 active. Potency, µM (doses to about 114 µM), for inactives: at the top dose activity change, negative = inhibition, hits mostly inhibitors. purified TGR, DTNB reduction, TNB absorbance 405 nm. Q962Y6; further: potency means the concentration at half of the fitted maximal effect; on the % scale 0 is the no-effect control and ±100 the full control effect; nearly all actives have a fitted effect of over 60% in size
#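 First, TGR (20 nM dispensed) and NADPH were mixed with compound. Second, a 15 min room-temperature incubation followed. Third, further NADPH and then DTNB were added to start the reaction. Finally, TNB absorbance was monitored kinetically.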
# Tb PYK inh – T. brucei pyruvate kinase inhibition. Q57TT1. TbPYK enzyme, Kinase-Glo Plus ATP luminescence, 45 min. Potency, µM (highest dose often 76.8 µM), for the others: at the top dose activity, negative = inhibition, most hits filed as inhibitors. 0.12% of 410,000 active. AID 624173; further: potency means the concentration at half of the fitted maximal effect; on the % scale 0 is the no-effect control and ±100 the full control effect; nearly all actives have a fitted effect of over 50% in size
#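 TbPYK + substrate in 50 mM TEA pH 7.2, 100 mM KCl, 10 mM MgCl2, 0.05% BSA, 0.01% Tween-20; cpd pinned; ADP 130 uM final; 45 min RT; Kinase-Glo Plus 10 min; luminescence endpoint.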
# Cycloheximide cs – affects cycloheximide protein synthesis inhibition readout, counter-screen; cell reporter, cycloheximide protein synthesis inhibition counterscreen; 12% of 300,000 active; max response, %; in the data active means max response mostly above about 13%, no sharp cut-off; inactive means mostly below about 14%; further: read at 38.3 µM for the half of the compounds with a filed dose; 0% is about no effect
# LmPK inh – LmPK (Leishmania mexicana) enzyme inhibition; Q27686; purified LmPK, Kinase-Glo ATP luminescence, 1 h; Potency, µM (highest dose often 57.5 µM), for the others: top-dose activity change, negative = inhibition, most hits filed as inhibitors; 0.37% of 290,000 active; AID 1721; further: potency means the concentration at half of the fitted maximal effect; on the % scale 0 is the no-effect control and ±100 the full control effect
# Target sequence (Q27686 whole entry, looked up): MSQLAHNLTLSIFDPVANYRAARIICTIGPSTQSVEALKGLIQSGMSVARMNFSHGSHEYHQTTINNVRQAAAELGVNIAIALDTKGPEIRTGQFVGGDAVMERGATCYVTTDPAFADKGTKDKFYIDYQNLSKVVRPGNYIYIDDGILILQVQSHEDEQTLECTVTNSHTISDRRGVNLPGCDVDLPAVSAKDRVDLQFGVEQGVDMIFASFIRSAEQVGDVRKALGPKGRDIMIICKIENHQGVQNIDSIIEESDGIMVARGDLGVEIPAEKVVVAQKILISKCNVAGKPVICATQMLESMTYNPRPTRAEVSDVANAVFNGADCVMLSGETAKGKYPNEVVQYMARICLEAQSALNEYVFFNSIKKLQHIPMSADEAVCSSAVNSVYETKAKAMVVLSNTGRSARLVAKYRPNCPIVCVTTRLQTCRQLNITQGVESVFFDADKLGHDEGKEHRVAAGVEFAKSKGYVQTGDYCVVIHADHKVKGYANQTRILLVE
#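 Purified LmPK (0.1 nM) converted ADP (0.1 mM) to ATP with PEP (0.5 mM) in imidazole buffer pH 7.2 with KCl and MgCl2, 1 h at room temperature. ATP was read by Kinase-Glo luminescence; data normalized to uninhibited and no-enzyme controls.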
# Giardia FBPA inh – Giardia lamblia aldolase inhibition. purified Giardia FBPA. 0.71% of 290,000 active. A8B2U2. Potency, µM (series often up to 59.6 µM), for inactives: at the highest dose activity, negative = inhibition, most hits filed as inhibitors; further: potency means the concentration at half of the fitted maximal effect; on the % scale 0 is the no-effect control and ±100 the full control effect; nearly all actives have a fitted effect of over 55% in size
#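 Giardia FBPA (40 nM reagent) was preincubated 10 min at RT with compound (up to 57.5 uM final), then substrate plus GAPDH/TPI/NAD/arsenate coupling system with diaphorase/resazurin was added; resorufin fluorescence (525/598 nm) was read after 20 min.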
# Active calls of the source: *; ? = inconclusive; / = no result given; + = active, no number; [ ] = dose if it differs, or a comment. This excerpt belongs to a sample that is enriched for hits. Unless noted, the call rests on the fitted dose curve; in most records, active means well fitted curve in the direction sought with a large enough effect; inconclusive means small, poorly fitted or top-dose-only effect, or another doubt; inactive means no such curve, though single readings can be large; an effect the other way counts as inactive or inconclusive.
SMILES,Shiga inhibitor,Sm TGR inh,Tb PYK inh,Cycloheximide cs,LmPK inh,Giardia FBPA inh
CCc1ccc2oc(-c3ccc(NC(C)=O)cc3)nc2c1,145.0*,-3.1%,-0.4%,60.8*,-0.7%,-1.7%
C=CCn1c(Cc2cccs2)nnc1SCC(=O)c1ccc2ccccc2c1,-15.7,-14.6%,-2.1%,8.1,5.8%,-22.1%
Clc1cccc(OCc2nnc(-c3ccccc3Br)o2)c1,86.4*,17.4%,-9.0%,38.4*,3.8%,5.6%
Cc1nnc(SCc2ccc(C(=O)Nc3cc(Cl)ccc3C)cc2)s1,36.0,-11.1%,-5.4%,12.5,4.3%,-3.2%
Cn1nc(NC(=O)C2CCC2C(=O)O)c2c(F)cccc21 (configuration not stated),-5.8,0.0%,-3.7%,-1.1,0.8%,-0.4%
CCCOc1ccc(N2C(=O)CC(NCCc3ccc(S(N)(=O)=O)cc3)C2=O)cc1 (configuration not stated),8.6,44.7µM*,-6.1%,-0.4,2.4%,0.4%
CC(=O)N1CCCc2cc(S(=O)(=O)N3CCC(C(=O)Nc4cccc(Cl)c4C)CC3)ccc21,/,-2.6%,-9.3%,/,/,/
S=C(Nc1cccnc1)Nc1ccccc1Br,-8.1,6.31µM*,-4.0%,-1.8,2.8%,-15.8%
O=C(COc1ccc(Cl)cc1Cl)Nc1c(-c2cccs2)nc2ccccn12,29.6,-3.3%,-5.0%,12.7*,3.8%,0.2%
COc1ccc(OC)c(N=Cc2c(O)n(Cc3ccccc3)c(=S)[nH]c2=O)c1,-10.3,0.4%,-2.5%,-0.2,6.1%,?
O=C(/C=C/c1ccccc1)C1C(=O)c2ccccc2C1=O,42.0*,-9.7%,-19.3%,33.2*,-6.5%,-9.2%
COc1cccc(CNc2ccc(F)c(Cl)c2)c1O,-7.5,-14.6%,-7.1%,-3.2,4.2%,-4.4%
CC(=O)c1cc(CN2CCCCC2)cc(OC(C)C)c1,-18.2,-33.6%,3.1%,-6.7,0.7%,-2.7%
CCCn1nnc(NC(=S)NC(=O)c2ccccc2OC)n1,/,/,-0.1%,/,/,/
O=C(c1ccco1)N1CCC2(CCN(Cc3cc(C(F)(F)F)cc(C(F)(F)F)c3)CC2)CC1,/,/,6.5%,/,/,2.0%
CCOC(=O)C(N=Nc1nn[nH]n1)C(C)=O (configuration not stated),/,/,-7.8%,/,/,/
CS(=O)(=O)c1nc(-c2ccccc2)cc(C(F)(F)F)n1,-6.8,10µM*,-0.2%,-6.3,-0.3%,6.1%
Cn1cccc1/C=N/NC(=O)c1cccc(OC(F)(F)C(F)F)c1,62.6*,-16.0%,-1.1%,30.5*,-2.6%,-4.7%
COc1ccc(-c2csc(N3CCSCC3)n2)cc1,95.1*,-0.5%,?,55.6*,0.1%,1.9%
COc1ccccc1OCCSc1ncnc2nc[nH]c12,18.9,-7.3%,-4.8%,-1.7,-2.0%,-27.1%
Cc1cccc(C(=O)NC(=S)Nc2ccc(N3CCOCC3)cc2)c1,32.3,14.1µM*,-11.2%,-2.1,0.4%,-3.2%
CS(=O)(=O)c1nc2ccccc2n1Cc1ccccc1,11.6,-2.0%,-0.2%,-2.1,0.1%,0.0%
O=C(Nc1ccc2c(c1)OCO2)c1cc(-c2cccnc2)nc2ccccc12,71.4,42.2%,-4.5%,16.0*,-0.8%,-22.8%
CC(Oc1cccc(Br)c1)C(=O)NNC(=O)CCNC(=O)c1ccccc1Cl (configuration not stated),/,-7.6%,0.9%,/,/,/
CSc1nnc(NC(=O)c2ccco2)s1,/,0.8%,-7.1%,16.2*,0.2%,-12.8%
SMILES,Shiga inhibitor,Sm TGR inh,Tb PYK inh,Cycloheximide cs,LmPK inh,Giardia FBPA inh
COc1cccc([C@@H]2Oc3ccc(OC)cc3C(=O)[C@H]2OC(=O)Nc2ccc(C)c(Br)c2)c1,/,/,/,/,/,-3.7%
CC1CCCN(CCOc2ccc3ccccc3c2Br)C1 (configuration not stated),43.0*,0.7%,-16.6%,14.5,1.3%,?
Cc1[nH]c(C)c2c(=O)n(Cc3ccc(Cl)cc3)ncc12,-1.0,1.2%,-22.7%,-0.4,6.8%,1.7%
Brc1c(OCCOCCn2cncn2)ccc2ccccc12,26.7*,-17.6%,-16.3%,20.3*,0.5%,-3.1%
CC(=O)c1c(C)oc2c1cc(NS(=O)(=O)c1ccc(Cl)c(C)c1)c1ccccc12,/,0.8%,-3.5%,/,/,/
COc1cccc(NC(=O)CSC(N)=O)c1,35.7*,-2.4%,9.0%,17.6,4.2%,-13.8%
Cc1cc(C(=O)Nc2ccc3[nH]ccc3c2)no1,74.2*,-2.4%,-0.7%,45.7*,-0.2%,-2.1%
Cc1ccccc1C(=O)NC1(C(F)(F)F)N=C(c2ccccc2)N(Cc2ccccc2)C1=O (configuration not stated),/,-7.4%,6.6%,/,/,/
O=C(COC(=O)c1ccc2c(c1)OCO2)NC1CCCCC1,/,/,-3.7%,/,/,/
COc1ccc(C(=O)OCC(=O)N2CCN(C(=O)c3ccco3)CC2)cc1OC,/,/,0.1%,/,/,/
O=C1Nc2ccccc2/C1=C/c1cnc(-c2ccccc2)[nH]1,53.4*,-12.3%,-11.0%,59.4*,1.6%,0.9%
COCCN(CCOC)Cc1c(O)ccc2c1O/C(=C\c1ccc(C)o1)C2=O,-5.5,1.78µM*,0.4%,-0.1,-2.8%,?
O=C(NC(=S)Nc1ccc(N2CCOCC2)cc1)c1ccc2c(c1)OCCO2,60.8*,?,-21.2%,41.6*,2.9%,-2.2%
Cc1ccc(C(=O)/C=C/c2ccc(F)cc2)o1,76.0*,-20.4%,-9.9%,59.7*,-9.1%,-6.5%
CCN(CC(=O)Nc1ccc(NC(C)=O)cc1)C(=O)C1(c2ccccc2)CC1,/,-0.1%,-4.2%,/,/,/
Cc1cc(NC(=O)/C=C/c2ccco2)ccc1NC(=O)c1ccccc1,52.8*,10µM*,-2.9%,28.6*,3.2%,1.5%
Cc1ccn(CCC(=O)Nc2ccc(-c3ccno3)cc2)n1,13.7,-3.9%,-0.7%,21.1,-3.3%,3.2%
COc1ccc(C2=NN(S(=O)(=O)c3ccccc3)C(c3ccccc3)C2)cc1 (configuration not stated),34.0,17.7%,2.5%,3.2,11.1%,0.7%
CCOC(=O)[C@]12CCCC=C1N(Cc1ccc(Cl)cc1Cl)C(=O)[C@H](CC(=O)NCC1CCCCC1)C2,/,/,0.2%,/,/,/
O=C(Cn1cncn1)N/N=C/c1ccccc1O,34.4,-4.2%,1.4%,9.9*,1.2%,17.9%
COc1ccc2nc(NC(=O)CCNC(=O)c3ccco3)sc2c1,/,-10.7%,-4.5%,/,/,/
Cc1ccc(N/N=C2\CC(=O)c3ccccc32)cc1Cl,37.4,?,/,12.6*,-11.3%,?
O=C(Nc1cccc(-c2nc3cccnc3s2)c1)c1ccco1,57.2*,-23.1%,0.6%,20.3*,4.2%,1.4%
O=C(Nc1ccc2nc(SCc3ccccc3)sc2c1)c1cccc(F)c1,/,18.1%,-3.8%,/,/,/
Cc1ccc(Nc2ncc3c(n2)CC(C)CC3=O)c(C)c1 (configuration not stated),96.9*,-0.8%,3.4%,39.0*,-2.1%,1.9%
